Rows were chosen to be rich in hits. Some 19% of all compounds tested hit in one or more screens of this group.
DT40 TDP1 CPT – qHTS for Inhibitors of human tyrosyl-DNA phosphodiesterase 1 (TDP1): qHTS in cells in presence of CPT; chicken DT40 Tdp1-/-;hTDP1 cells + 20 nM CPT, ATP luminescence, 48 h; Potency, µM (series often up to 46.2 µM), inactives show at the top dose activity change, negative = growth inhibition, hits mostly inhibitors; actives 12% (n = 420,000); further: potency means the concentration at half of the fitted maximal effect; on the % scale 0 is the no-effect control and ±100 the full control effect; nearly all actives have a fitted effect of over 55% in size
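Cell growth measured by CellTiter-Glo luminescence after a minimum 48 h, 37 C compound exposure with 20 nM CPT in Tdp1-knockout DT40 cells stably expressing hTDP1, seeded 400/well; qHTS titration format.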
DT40 TDP1 no CPT – qHTS for Inhibitors of human tyrosyl-DNA phosphodiesterase 1 (TDP1): qHTS in cells in absence of CPT; DT40 Tdp1-/- hTDP1 cells, no CPT, ATP luminescence, 48 h; Potency, µM (series often up to 46.2 µM), without a hit: at the top dose activity change, negative = growth inhibition, most hits filed as inhibitors; actives 15% (n = 420,000); AID 686978, 2013; further: potency means the concentration at half of the fitted maximal effect; on the % scale 0 is the no-effect control and ±100 the full control effect; nearly all actives have a fitted effect of over 55% in size
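Cells were dispensed at 400 per well, compounds added by pin tool, plates incubated ≥48 hr at 37 °C, then CellTiter-Glo added for 30 min at room temperature before luminescence reading. Line: DT40 Tdp1-/- complemented with hTDP1; camptothecin omitted.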
S-ASM inh – Inhibitors of Secretory Acid Sphingomyelinase (S-ASM): qHTS | Sphingomyelin phosphodiesterase (Homo sapiens), P17405 | AID 504937, 2011 | placental ASM, HMU-PC fluorogenic substrate, 60 min | Potency, µM (highest dose often 57.5 µM), without a hit: at the highest dose activity change, negative = inhibition, usual class: inhibitors | actives 0.006% (n = 340,000); further: potency means the concentration at half of the fitted maximal effect
Target sequence (P17405 47-631 limits assumed): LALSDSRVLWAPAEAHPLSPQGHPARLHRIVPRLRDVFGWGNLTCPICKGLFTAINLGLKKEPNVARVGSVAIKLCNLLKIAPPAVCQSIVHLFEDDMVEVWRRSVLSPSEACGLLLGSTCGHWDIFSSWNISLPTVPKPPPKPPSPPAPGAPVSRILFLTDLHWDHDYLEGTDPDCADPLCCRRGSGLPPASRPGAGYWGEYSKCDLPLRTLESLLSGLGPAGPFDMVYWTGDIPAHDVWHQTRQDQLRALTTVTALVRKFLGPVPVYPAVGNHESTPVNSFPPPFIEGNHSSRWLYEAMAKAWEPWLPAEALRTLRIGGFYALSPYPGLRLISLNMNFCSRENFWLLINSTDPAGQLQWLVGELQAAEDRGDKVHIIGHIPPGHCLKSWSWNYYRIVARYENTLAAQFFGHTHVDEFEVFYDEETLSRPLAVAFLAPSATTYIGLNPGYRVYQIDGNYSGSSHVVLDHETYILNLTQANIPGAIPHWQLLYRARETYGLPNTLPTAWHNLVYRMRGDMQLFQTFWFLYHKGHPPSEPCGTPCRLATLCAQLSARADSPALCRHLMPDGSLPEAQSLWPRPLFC
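qHTS format. ASM enzyme prepared from human placenta hydrolyses the fluorogenic substrate HMU-PC0 (9 uM final) over 60 min at 37 °C after a 10 min compound preincubation.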
TGFb inhibitor – qHTS for Inhibitors of TGF-b. HepG2 CAGA-GFP TGF-b/SMAD3 reporter, GFP fluorescence, 18 h; TGF-beta stimulated, 500 pg/mL final. Potency, µM (titrated, usually from 46.1 µM), without a hit: at the highest dose activity, negative = inhibition, actives largely listed as inhibitors. actives 1.2% (n = 410,000). AID 588855, 2011; further: potency means the concentration at half of the fitted maximal effect; on the % scale 0 is the no-effect control and ±100 the full control effect; nearly all actives have a fitted effect of over 65% in size
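HEPG2 CAGA-GFP, 1000 cells/well; 2 h settle, 37 C; cpd via pin tool; TGF-b 500 pg/mL final; 18 h, 37 C; GFP imaging ex488/em500-530; %Activity normalised to -TGF-b and +DMSO controls; CRC fit, curve class.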
HepG2 viability – qHTS for Inhibitors of TGF-b: Cytotox Counterscreen; HepG2 CAGA-GFP viability, ATP luminescence, 18 h; Potency, µM (titrated, usually from 46.1 µM), for the others: at the highest dose activity change, negative = cytotoxicity, hits mostly cytotoxic; actives 0.76% (n = 410,000); AID 588856, 2011; further: potency means the concentration at half of the fitted maximal effect
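HepG2 CAGA-GFP cells (1000/well, DMEM with 1% FBS) received compound, then TGF-beta at 500 pg/mL final, and were incubated 18 hours at 37 degrees C. Viability was read by CellTiter-Glo luminescence. Media-only wells were set as complete cell-killing and DMSO as no toxicity.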
IL-1B inflam inh – qHTS for Inhibitors of Inflammasome Signaling: IL-1-beta AlphaLISA Primary Screen. activity change, % at 57.5 µM. AID 743279, 2014. THP-1 LPS/ATP IL-1B secretion, AlphaLISA, 16 h; hits give low values. actives 4.7% (n = 360,000); in the data active means activity change below about -50%; inconclusive means mostly about -30% to -49%; further: on the % scale 0 is the no-effect control and ±100 the full control effect
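THP-1 cells pretreated 1 hr with compounds (up to 57.5 uM final), then stimulated with LPS (250 ng/mL final) plus ATP (1.25 mM final); secreted IL-1B measured by AlphaLISA after 16 hr, decreased signal indicating inhibition.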
Starred values were filed as active, the others as inactive; u = inconclusive; x = not tested or not shown. Unless noted, the call rests on the fitted dose curve; in most records, active means well fitted curve in the direction sought with a large enough effect; inconclusive means small, poorly fitted or top-dose-only effect, or another doubt; inactive means no such curve, though single readings can be large; an effect the other way counts as inactive or inconclusive.

SMILES	DT40 TDP1 CPT	DT40 TDP1 no CPT	S-ASM inh	TGFb inhibitor	HepG2 viability	IL-1B inflam inh
CCCCNc1c(-c2cccc(-c3cc(C(C)=O)cs3)c2)nc2cc(C)ccn12	u	u	-27.8%	u	-27.4%	-79.5*
CC1CCc2nn(CC(=O)NCc3ccco3)cc2C1 (stereo unspecified)	20.6µM*	u	-8.2%	-1.0%	0.5%	-6.7
Cc1ccc(OCCn2cc(/C=C(\C#N)C(=O)NCC3CCCO3)c3ccccc32)cc1 (stereo unspecified)	13µM*	10.3µM*	15.5%	-7.0%	-0.1%	-13.5
CN1CCCC1CCNC1C2CC3CC(C2)CC1C3 (stereo unspecified)	8.2µM*	16.4µM*	2.4%	59.6%	-16.6%	-12.8
COc1ccc(S(=O)(=O)NC2CCCC2)cc1Cl	17.7%	7.3%	0.1%	-1.6%	7.0%	-4.4
CCOC(=O)C[C@H]1c2ccccc2S(=O)(=O)N1C1CC1	u	-0.2%	1.0%	u	-4.7%	26.3
COc1cc2cc(C(=O)NCCc3c[nH]c4ccccc34)c(N)nc2cc1OC	u	16.4µM*	x	x	x	u
CN1CCC(N(C)C(=O)c2cccc(S(=O)(=O)N3CCOCC3)c2)CC1	0.0%	-12.5%	5.8%	5.2%	1.7%	15.4
Cc1cccc(OCC(=O)Nc2c(C(=O)Nc3ccc(F)cc3)oc3ccccc23)c1	-10.4%	-29.9%	x	-26.1%	-32.3%	x
Nc1cc(=O)[nH]c(SCC(=O)Nc2ccc(S(=O)(=O)N3CCCC3)cc2)n1	-6.1%	4.5%	3.0%	1.1%	-0.6%	-9.2
CCN(C(=O)COC(=O)/C(=C/c1ccccc1)n1nnnc1C)C1CCCCC1	u	23.1µM*	2.1%	-14.1%	-25.1%	-96.6*
O=C1NC(=O)C(c2ccccc2)(c2ccccc2)N1S(=O)(=O)c1ccccc1	1.8%	-2.5%	x	-8.9%	-4.3%	17.6
N#Cc1ccc(C(=O)N(Cc2ccco2)Cc2cccs2)cc1	u	u	x	0.9%	1.3%	x
CCn1c(N)c(C(=O)NCCOC)sc1=S	-3.0%	-0.4%	-0.1%	7.4%	-20.6%	13.5
CNC(=O)c1c(NC(=O)c2ccc(N3C(=O)CCC3=O)cc2)sc2c1CCC(C)C2 (stereo unspecified)	-23.3%	-19.5%	0.9%	-16.1%	0.6%	14.5
CCOc1ccccc1-c1c2cc(O)c(=O)cc-2oc2cc(O)c(O)cc12	23.1µM*	u	-4.8%	2.82µM*	-2.8%	35.1
CCOc1ccc(NC(=O)CN2CCN(CC(=O)Nc3ccc(Cl)c(C(F)(F)F)c3)CC2)cc1	11.6µM*	9.2µM*	-13.0%	u	12.6µM*	-59.0*
CCC(=O)N1N=C(c2c(-c3ccccc3)c3cc(Cl)ccc3[nH]c2=O)CC1c1ccco1 (stereo unspecified)	18.4µM*	23.1µM*	17.8%	-23.4%	-63.2%	u
CCOC(=O)c1ccc(NC(=S)NCCC2=CCCCC2)cc1	29.1µM*	20.6µM*	-4.1%	u	-46.9%	27.5
O=C(Nc1ccccc1Cl)N(Cc1nc2ccccc2c(=O)[nH]1)Cc1cccs1	u	u	-1.2%	-1.7%	-20.6%	-2.3
O=C(OCc1ccccc1)N1CCC2CC1c1ccc(-c3cccc(F)c3)cc12 (stereo unspecified)	u	u	x	u	-21.5%	3.1
COc1ccc(OC)c(NC(=O)CCCN2C(=S)NC(C)(C)CC2C)c1 (stereo unspecified)	-9.2%	-29.8%	x	9.4%	0.2%	2.1
COCCCNC(=O)C[C@@H]1C[C@@]2(C(=O)OC)CCCCC=C2N(CCC2=CCCCC2)C1=O	u	16.4µM*	x	x	x	1.0
Cc1cc(C)c2nc(C)cc(N/N=C/c3ccc(O)cc3)c2c1	3.26µM*	3.26µM*	104.1%	20µM*	17.8µM*	-98.3*
Cc1cccc(NC(=O)C2CCCN(S(=O)(=O)c3cccc4cccnc34)C2)c1 (stereo unspecified)	18.4µM*	23.1µM*	-12.0%	-1.7%	-10.3%	-9.3
SMILES	DT40 TDP1 CPT	DT40 TDP1 no CPT	S-ASM inh	TGFb inhibitor	HepG2 viability	IL-1B inflam inh
Cc1csc(NC(=O)NCC2CCCC(CNC(=O)Nc3nc(C)cs3)C2)n1 (stereo unspecified)	u	u	-2.6%	0.5%	-4.2%	-5.6
CC(=O)NCc1ccc(C(=O)CCl)s1	0.517µM*	1.16µM*	-3.6%	u	11.2µM*	-17.4
N#Cc1cc2c(nc1SCc1ccncc1)CCC2	18.4µM*	u	11.1%	12.6µM*	-38.7%	u
NC(=O)COC(=O)c1cc(-c2ccco2)nc2ccccc12	7.4%	-2.9%	465.6%	6.4%	-15.1%	-19.8
CCOC(=O)[C@@H]1CSCCS(=O)(=O)N1Cc1ccccc1Br	-29.4%	-24.4%	-5.8%	u	-36.9%	38.8
COC(=O)c1ccccc1NC(=O)CCc1c(C)nc2cc(-c3ccc(Cl)cc3)nn2c1C	u	u	x	1.3%	-2.0%	x
CC1NC(=O)c2cc3ccccc3cc2-n2c1nc1cc(Cl)ccc1c2=O (stereo unspecified)	20.6µM*	u	x	-9.7%	-38.5%	15.6
COc1cccc(C2NC(=O)NC(C)=C2C(=O)OCCSC)c1OC (stereo unspecified)	-2.9%	1.5%	3.2%	-3.6%	-3.4%	4.9
Cc1ccccc1CNC(=O)c1sc2ncnc(N(C)C3CCCCC3)c2c1C	u	20.6µM*	x	2.2%	-3.2%	x

Screening results: PubChem BioAssay, National Center for Advancing Translational Sciences (NCATS)
